# Biological target: Solute carrier family 2, facilitated glucose transporter member 1 (Homo sapiens) (UniProt P11166)
# Test: ST_JUDE_LEISH: Cytotoxicity at 2uM final concentration against transgenic Leishmania Mexicana promastigotes LmGLUT1 that are glucose transport deficient and complemented with the human glucose transporter GLUT1. Activity is measured by DNA content using SYBR green in vitro
# Type: functional
# Chain of Solute carrier family 2, facilitated glucose transporter member 1 (Homo sapiens) (P11166 whole entry): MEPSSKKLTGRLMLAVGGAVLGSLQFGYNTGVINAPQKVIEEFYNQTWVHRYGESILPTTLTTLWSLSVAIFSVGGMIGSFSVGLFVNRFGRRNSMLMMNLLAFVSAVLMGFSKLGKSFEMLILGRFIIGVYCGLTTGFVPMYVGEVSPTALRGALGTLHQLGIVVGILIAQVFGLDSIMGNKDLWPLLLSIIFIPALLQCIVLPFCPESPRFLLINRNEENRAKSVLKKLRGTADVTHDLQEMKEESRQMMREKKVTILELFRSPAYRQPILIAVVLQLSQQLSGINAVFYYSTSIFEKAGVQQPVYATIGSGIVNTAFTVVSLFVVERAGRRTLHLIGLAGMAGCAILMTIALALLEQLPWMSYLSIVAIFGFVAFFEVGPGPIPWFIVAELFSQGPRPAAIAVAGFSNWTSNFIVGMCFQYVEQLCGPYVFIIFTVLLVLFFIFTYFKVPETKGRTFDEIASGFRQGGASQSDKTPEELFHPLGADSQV
row,Compound,inhibition [%]
1,O=C(Nc1ccc2c(c1)CNCC2)c1ccc(-c2ccc(Cl)cc2)cc1,105
2,COc1ccc(NC(=O)c2ccc(OCCCCCCCOc3ccc(C(=O)Nc4ccc(OC)c(N5CCN(C)CC5)c4)cc3)cc2)cc1N1CCN(C)CC1,0.98
3,CCn1c(-c2nonc2N)nc2cnc(Oc3cccc(NC(=O)c4ccc(OCCN5CCCC5)cc4)c3)cc21,7.41
4,CCOc1cc(C(=O)NCc2ccc(Cl)c(Cl)c2)ccc1-c1nc2cc(Cl)ccc2[nH]1,-0.85
5,Cc1ccc(Cn2nc(Cl)c(N3CCCNCC3)cc2=O)cc1NC(=O)Nc1ccc(-c2ccccc2)cc1,-1.89
6,O=C(OCC1CCN(Cc2ccccc2)C1)c1ccc(Cl)cc1 (stereo not given),0.47
7,Cc1ccc(NC(=O)NCCCCCN2CCC(c3c[nH]c4ccccc34)CC2)cc1I,3.96
8,O=C(Nc1cccc(Cl)c1Cl)NC1CCN(Cc2cccc(O)c2)CC1,3.63
9,O=C(NCc1ccccc1)c1ccc(C(=O)NCC2CNCCO2)cc1 (stereo not given),5.08
10,CC(C)C(C)(C#N)NC(=O)CSc1nc2ccc([N+](=O)[O-])cc2s1 (stereo not given),-0.35
11,COC(=O)c1cccc(CNCc2ccc(-c3ccc(-c4nc5cc(F)ccc5[nH]4)cc3)cc2)c1,13
12,Cc1nc2ccc(-c3ccc(OC(F)(F)F)cc3)cc2c(O)c1C#N,-2.1
13,COc1cc2nc(NCCc3ccccc3)nc(NCc3cc(C)no3)c2cc1OC,4.85
14,Cc1ccc(C(=O)Nc2ccc(OC3CCN(CCC(C)C)C3)c(Cl)c2)cc1 (stereo not given),3.79
15,O=C(c1ccc(F)c2ccccc12)N1CCc2cc3nccc(N4CCN5CCC[C@H]5C4)c3cc21,3.66
